In the supplement of paper PMC4466236:
Whole data set: some 33,000 sequences, median “E-score (dimensionless, -0.5 to 0.5)” near -0.058, cut for the highest 2% near 0.35. This excerpt belongs to a sample that is enriched for the highest values.

System: MvaT
Test: PBM 8-mer E-score (mean of HK and ME arrays) (E-score (dimensionless, -0.5 to 0.5)); higher = stronger relative binding preference
Procedure, shortened: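 Full-length P. aeruginosa MvaT carrying an N-terminal glutathione S-transferase tag was tested by protein binding microarray following a previously described protocol. Two universal double-stranded 60-mer arrays, ME and HK, were used, each with a constant 25-mer primer region and a variable 35-mer region covering all 8-mers. The rank-based E-score is the mean of the two arrays, parsed with a custom script. Its range runs from -0.5 to 0.5 for each 8-mer.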

Sequence | PBM 8-mer E-score
AGCTGCAC | -0.122
AACATAAT | 0.371
AGATTATG | 0.189
ATATTTGG | 0.177
TATAAATA | 0.426
AAAGTTAC | 0.212
CTGTTTCA | -0.122
CAGCTTAG | -0.203
CATAAGTA | 0.315
CCTACTTA | 0.251
AAGTTGTC | 0.168
AGTCAGAG | -0.21
GCAATCCA | -0.0685
ACATTATG | 0.249
GAATAGTA | 0.229
CCATATTC | 0.161
AATTAGTC | 0.282
CGTATAAA | 0.209
ATGGAGTA | 0.0119
CATTATCC | 0.235
GATTGTAA | 0.109
GTTAACTA | 0.362
CAAGTTAA | 0.332
AACTGGGG | -0.149
AGTTTAAA | 0.378

Sequence | PBM 8-mer E-score
ATTGTTAA | 0.393
GATTAACA | 0.278
TAGATATA | 0.368
CGTATAAG | 0.147
TCTAGAAA | 0.0814
ATTTTTCC | 0.0867
ACCCGGGA | -0.218
AGCACGGA | -0.111
CCAATTCA | -0.0716
CCCCAAAA | -0.131
ACAGGAAA | 0.0933
GAGTATTA | 0.269
CTATCCAG | -0.0225
TAATACCA | 0.336
AGTAATTC | 0.144
AACGCGGA | -0.163
CAAGCACG | -0.238
AAATTTCA | 0.241
AGACTTCC | -0.21
ACGCAGTG | -0.257
AAAACTTA | 0.386
AATCTGCT | -0.0198
AACTAAAT | 0.351
TAACTTAA | 0.406
AAGACATG | 0.0346

Sequence | PBM 8-mer E-score
GGCGTCCA | -0.193
CTGCAGCC | -0.148
ATATAGTA | 0.399
GAGTTAGC | -0.00613
CGGGACAG | -0.151
TAATCTAA | 0.292
CTAACTTA | 0.379
ATAATAAA | 0.451
ATATGTCG | 0.22
CATTTTCG | 0.126
ACAATAAT | 0.401
CTCTATAC | 0.00646
AGGGACCC | -0.282
AATTTAAC | 0.31
CATTGTAC | 0.151
CATATACG | 0.143
AAATAAAG | 0.405
AACTCTGC | 0.143
ATATGTTC | 0.231
AAATTAAG | 0.361
GTATACTA | 0.373
ACTCTGGC | -0.165
GTTGTTAA | 0.257
TGTATACA | 0.351
AGTTAATC | 0.169

Sequence | PBM 8-mer E-score
TCCCAACA | 0.111
AGTATTAA | 0.328
CATAATAA | 0.334
CGACTCAA | -0.0083
ACGTAATA | 0.29
TATAACAA | 0.355
GAGAGGCC | -0.32
CAGTTTAA | 0.26
ATTTATAA | 0.459
ATGTCCTG | -0.157
ACTGCGAG | -0.0652
CATATTAG | 0.305
GCAATTAA | 0.324
AAGTTATA | 0.442
ATATTACA | 0.386
TAACATTA | 0.374
CAATATGG | 0.156
AAGTTAAA | 0.411
ATATAAGG | 0.31
TAGAGACA | 0.123
GACGTACA | 0.034
GTCAATTA | 0.164
CATTTATC | 0.241
ACTATTTA | 0.345
AAAAGAGA | 0.103

Sequence | PBM 8-mer E-score
CTCAATTA | 0.234
ACAATCAA | 0.21
AGGCCGAG | -0.0711
GGACTCCC | -0.283
CATATTCG | 0.173
CGTGCGGA | -0.146
GATATTAA | 0.438
GCGATAGC | -0.262
AAAAATTG | 0.117
ATAGTTAA | 0.339
AGTCACAT | -0.0559
GACCCTAC | -0.272
AGAATATG | 0.277
ACAGATAA | 0.287
ACTAAATA | 0.31
ATACACTC | 0.143
AATAAATA | 0.434
ACTACGAG | 0.0492
AATAGTCG | 0.218
TGATATAA | 0.353
ACCTAAGA | -0.0551
ATATAGAT | 0.35
CTATTAAA | 0.283
AGCGGGAT | -0.138
GACTTTAA | 0.262

Sequence | PBM 8-mer E-score
CATAATGC | 0.111
GAATACTA | 0.212
AGTCTAAC | 0.049
ATTAATAC | 0.41
AAATAAGG | 0.322
AAAATACG | 0.184
ACTAACTC | 0.118
CCCTCACA | -0.151
ATATTATC | 0.439
CCCTAAGA | -0.184
AAATTTAC | 0.11
AAATTGTA | 0.267
AGATAAAT | 0.241
CTATTTAA | 0.274
TGGATACA | -0.00533
AAATTTTA | 0.35
ACTGTAAA | 0.266
ATTCAAAC | 0.174
CGTAAGAC | -0.107
CTAATAGA | 0.184
AGTAATGG | 0.124
GCCGCGTA | -0.0692
ATATTTAC | 0.36
AGAAATAG | 0.216
AACGGACA | -0.037

Sequence | PBM 8-mer E-score
AGCAGGCC | -0.328
CTATTTGA | 0.229
AAAAAGTT | 0.357
AAAAATAA | 0.403
CAAGTATA | 0.373
CAATATCG | 0.18
AAAACGTA | 0.142
AATTTACA | 0.269
AAAGTAAA | 0.306
AGTTATAG | 0.316
TAGGAAGA | 0.048
TAAATACA | 0.35
GAGATATC | 0.163
AAATGTAA | 0.373
ATGTAGTC | 0.1
CGAATATC | 0.0677
ACAAATAA | 0.38
GGGCCACC | -0.382
GGAATAAA | 0.289
CTATTTGC | 0.148
AGAAAGAC | 0.00959
GCCTTGGA | -0.206
TTCATAAA | 0.238
AAAAAAGG | 0.0491
AGAATAAA | 0.255

Sequence | PBM 8-mer E-score
GCAAATAA | 0.325
AAATATTG | 0.306
CTTTAAAG | 0.25
GTTATTCA | 0.236
GATATGAA | 0.156
ATATACAT | 0.365
AATAAGTA | 0.387
CTAAAAAA | 0.0548
CGTTATCA | 0.111
CTGTTATA | 0.359
GTGTAACA | 0.206
GTAAAAAA | 0.137
TTAAAAAA | 0.305
AAAAAGTC | 0.17
AACAATTC | 0.27
ACTATAAT | 0.436
TAATAATA | 0.477
TAATGTAA | 0.373
GATTTAGC | 0.024
ACTTAAAT | 0.331
ACGTATAC | 0.136
CGTAGGTA | -0.029
GTGTGGGA | 0.0582
CTTAATTC | 0.281
AAAAAATT | 0.153

Sequence | PBM 8-mer E-score
GGACACGA | -0.163
AAATTTAG | 0.238
CTCGCCTA | 0.0159
TAATTCTA | 0.278
ATGAATTA | 0.295
GTTATAGA | 0.222
GCAGTATA | 0.287
ATAATTCG | 0.228
GCTAGAGA | -0.188
AGCGCCTA | -0.16
ACTATTAC | 0.32
CCCTGATC | -0.224
AAATATTC | 0.363
TAAACTTA | 0.352
CAGTATAA | 0.267
ACATTACC | 0.113
GCGAGCCA | -0.16
AGTTTATA | 0.424
GACTTATA | 0.312
CACACCTA | 0.0249
AATAACAT | 0.32
AACTATTA | 0.399
ATTTTTAA | 0.323
CGAACAAC | 0.0607
CGCCTACG | -0.307

Sequence | PBM 8-mer E-score
GGACGTTA | -0.103
CCGGTAAA | 0.0751
TGTTATAA | 0.437
ACATAACG | 0.183
GTAGTGCA | -0.115
GCTAGGAA | -0.167
ACAAAATA | 0.39
TCATGTAA | 0.119
TTGTACAA | 0.161
TATACTAA | 0.391
AGCCTTCG | -0.32
ACCCTTCC | -0.184
AACGTTTG | 0.0612
GCCGCTGA | -0.231
TAATTAGA | 0.353
TACATTAA | 0.38
CTTCCCCC | -0.176
CAATAAAA | 0.286
CCCGCGTA | -0.177
GCCTAAAA | -0.0431
ATACGGCG | -0.11
GCTATTTA | 0.252
GCGATTCC | -0.0999
GAGGAGTA | -0.153
CTGCAGTA | 0.129

Sequence | PBM 8-mer E-score
ACTAATAG | 0.199
TCACCTCA | -0.163
CGAATAAA | 0.254
ACTAATAC | 0.247
ATATATTC | 0.454
AATATAAC | 0.42
CATAGTTA | 0.178
CTGAGCAA | -0.0891
AGGCCTAC | -0.133
CTGTAATA | 0.36
AAATTATC | 0.318
CCTTTTGA | -0.074
AATTCTGG | 0.076
AATGTGAG | 0.0855
ATATTTGA | 0.363
AATTAAAA | 0.373
ATGTCAAC | 0.0323
TACTCTGA | -0.066
CGTGAAGC | -0.218
ATTGGTGG | 0.00541
ATAAATTC | 0.309
GAATAGAA | 0.105
CTCATATC | -0.0618
CACAATAG | 0.176
AATTAGAT | 0.284

Sequence | PBM 8-mer E-score
AAATTCAA | 0.226
ATCTTGCC | 0.0286
GTAATTCA | 0.191
CGCCCATC | -0.117
AAAAATCA | 0.0153
AACTTAAG | 0.333
GATTTAGA | 0.0137
AAATTATT | 0.401
ATGTCGAC | 0.0419
GGGAACTA | -0.0248
CAACACTA | 0.11
CTTGGCCC | -0.249
CCTATTAA | 0.249
CAATATAG | 0.331
AATAACAA | 0.38
ATATAAAG | 0.382
AGTCCAAT | 0.0865
CTGTGTGC | 0.0347
CATTATAG | 0.277
CATTAATC | 0.341
ATAGTCAA | 0.165
ATAACAAT | 0.355
GTACCTTA | 0.119
ATCTTTAG | 0.14
GTAATAAA | 0.333

Sequence | PBM 8-mer E-score
AGTAGACA | -0.00875
TGCATCCA | -0.0802
GAAGATGA | -0.128
GGCGTGTA | -0.134
CCCTTCGC | -0.248
TACGACAA | 0.131
CCTAATAA | 0.266
TTTTAAAA | 0.409
ATTGTTAG | 0.235
AACCGACG | -0.000494
GCTAGGCA | -0.187
GAAAGTTA | 0.346
CTCGCAGC | -0.11
ATTACTTC | 0.348
CAACACCA | 0.0286
AATTTAAG | 0.271
AAGTACTA | 0.257
GGTCTGTA | -0.219
ATCGGTAA | -3.6e-06
CCTGCACG | -0.224
AGTCCCGC | -0.186
CTTATTGA | 0.22
AGTGCGCA | 0.13
CGTCTCAA | -0.0154
TGTAATAA | 0.399

Sequence | PBM 8-mer E-score
CGGTGGCA | -0.169
CATATACA | 0.275
CTTTTACA | 0.0261
ACCTGGGG | -0.366
AGCACAAA | 0.0677
ACGTATTG | 0.183
GCGGAGGA | -0.291
CAACCCGC | -0.00327
TAAATATA | 0.442
ATAAACTG | 0.175
CCAGGTCA | -0.141
CAAGCGTG | -0.266
GACCCAGC | -0.26
AATTTATA | 0.46
AAGTAATT | 0.392
AATAACCC | 0.226
AAATTCCG | 0.108
AACAAGTA | 0.343
CCTATAAG | 0.0158
